Compound activity deposited in PubChem BioAssay by several laboratories.
KLF5 inhibitor: inhibitors of KLF5 expression | DLD-1 KLF5 promoter-luciferase reporter, luminescence | inhibition, % at 5 µM | 290,000 compounds, 0.23% hits;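 active means inhibition above a per-plate limit of that plate's mean compound inhibition plus 3 SD, cut at about 60% in these data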;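 further: 0% = DMSO wells and 100% = LY294002 at 200 µM; higher means less KLF5 promoter-driven luciferase light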
IEC-6 cytotox: IEC-6 cytotoxicity, counter-screen for KLF5 inhibitors. 290,000 compounds, 0.78% hits. luminescence viability. inhibition, % at 5 µM;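 further: 0% = plate median of test compound wells and 100% = cytotoxic reference compound wells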
Ba/F3 V617F tox: loss of viability in JAK2V617F-driven Ba/F3 cells | Ba/F3 EpoR-JAK2V617F viability, ATP luminescence | inhibition, % at 5.6 µM | 220,000 compounds, 1.1% hits | AID 1446;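 active means inhibition above the campaign mean plus 3 SD over all tested compounds, cut at about 24% in these data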;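 further: cytokine-independent growth of Ba/F3 cells driven by EpoR plus mutant JAK2; 0% = DMSO-treated cells and 100% = JAK inhibitor I control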
aSyn UTR inh: 5' untranslated region of α-synuclein, MLPCN primary screen; alpha-synuclein 5'UTR reporter, inhibitor activity; inhibition, % (tested at 7.5 µM); 300,000 compounds, 0.82% hits; in the data active means inhibition above about 60%; inconclusive means no clear call, values can overlap the other calls;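 further: H4 neuroglioblastoma cells stably carrying SNCA 5'UTR luciferase fusion; 0% = DMSO wells and 100% = positive control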
APP 5UTR inh: APP translation inhibition. AID 1285. 190,000 compounds, 0.82% hits. inhibition, % at 2 µM. SH-SY5Y APP 5'UTR-luciferase reporter, luminescence;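 active means inhibition above a set limit, derived from the sample mean plus 3 SD, cut at about 45% in these data; inconclusive means one replicate passes the limit while the other fails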
BaF3 parental: reduces parental Ba/F3 cell viability, JAK2V617F counter-screen; AID 1486; CellTiter-Glo ATP luminescence; 220,000 compounds, 1.1% hits; inhibition, % at 5.6 µM;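 active means inhibition above a per-campaign cutoff, the mean inhibition of all tested compounds plus 3 SD, cut at about 27% in these data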;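 further: 0% = DMSO wells and 100% = JAK Inhibitor I control wells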
IEC-6 tox confirm: confirmation of cytotoxic compounds in rat IEC-6 intestinal epithelial cells; shares compounds with IEC-6 cytotox; 1,900 compounds, 63% hits; AID 1907; IEC-6 rat intestinal epithelial viability, luminescence; inhibition, % at 5 µM;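 further: 0% = vehicle and 100% = reference cytotoxic drug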
An asterisk follows results filed as active. A selection: hits, their analogues and other compounds. The true share with any hit is near 2.2%. Unless noted, no stated cut-off is given here; in the data, active means inhibition above about 22%; inactive means the rest.

What do the screens show for `Cc1ccc2[nH]c3c(c2c1)CCCC3C(N)=O` (centres undefined)?
KLF5 inhibitor: -37; IEC-6 cytotox: -4; Ba/F3 V617F tox: -1; aSyn UTR inh: -25; APP 5UTR inh: -16; BaF3 parental: 4

How did COc1ccc(/C(C)=N/NC(=O)c2nnn(-c3nonc3N)c2CN(C)c2ccccc2)cc1 do in these assays?
KLF5 inhibitor: 5; IEC-6 cytotox: 1; aSyn UTR inh: 1

What do the screens show for `CCC(NC(=O)Nc1nnc(C(F)(F)F)s1)(C(F)(F)F)C(F)(F)F`?
KLF5 inhibitor: -9; IEC-6 cytotox: 26*; Ba/F3 V617F tox: 98*; aSyn UTR inh: 109*; APP 5UTR inh: -2; BaF3 parental: 89*; IEC-6 tox confirm: 92*

How did COc1ccc(NC(=O)COc2coc(CN3c4ccccc4CC3C)cc2=O)cc1 (centres undefined) do in these assays?
aSyn UTR inh: 6

What do the screens show for `Cc1ccc(CS(=O)(=O)c2ncc(Cl)c(C(=O)Nc3nnc(C(C)C)s3)n2)cc1`?
KLF5 inhibitor: 38; IEC-6 cytotox: 36*; aSyn UTR inh: -56; IEC-6 tox confirm: 18

What do the screens show for `COc1ccc(C(=O)n2c(-c3ccco3)nc3ccccc32)cc1`?
KLF5 inhibitor: 25; IEC-6 cytotox: 48*; Ba/F3 V617F tox: 10; aSyn UTR inh: -100; APP 5UTR inh: 50*; BaF3 parental: 8; IEC-6 tox confirm: 36*

How did CCCCN(CCCC)S(=O)(=O)c1ccc(C(=O)Nc2nnc(CSC)o2)cc1 do in these assays?
KLF5 inhibitor: -33; IEC-6 cytotox: -3; Ba/F3 V617F tox: -2; aSyn UTR inh: 50; APP 5UTR inh: 0; BaF3 parental: 4

What do the screens show for `COc1cc(C(=O)Nc2ccccc2C(=O)Nc2ccccn2)cc(OC)c1OC`?
KLF5 inhibitor: 34; IEC-6 cytotox: 33*; aSyn UTR inh: -67; IEC-6 tox confirm: 21

Results for Cc1cc(C)cc(NC(=O)Nc2ccc(-n3ccc(C(F)(F)F)n3)cc2)c1 ?
KLF5 inhibitor: -9; IEC-6 cytotox: 8; Ba/F3 V617F tox: 4; aSyn UTR inh: -77; BaF3 parental: 3

Results for CC(=O)N(c1ccccc1C)C1CCCC1 ?
KLF5 inhibitor: -55; IEC-6 cytotox: 1; Ba/F3 V617F tox: 2; aSyn UTR inh: -3; APP 5UTR inh: -10; BaF3 parental: 4

How did CCCN(CCC)S(=O)(=O)c1ccc(C(=O)Nc2nnc(CSC)o2)cc1 do in these assays?
KLF5 inhibitor: -25; IEC-6 cytotox: 4; Ba/F3 V617F tox: 1; aSyn UTR inh: 13; APP 5UTR inh: -6; BaF3 parental: 3

Results for CCOC(=O)C1(Cc2ccccc2C(F)(F)F)CCN(CC(O)CO)CC1 (centres undefined) ?
KLF5 inhibitor: -15; IEC-6 cytotox: -6; Ba/F3 V617F tox: 0; aSyn UTR inh: 15; APP 5UTR inh: -7; BaF3 parental: 7

How did COc1cc(CNCCCN2CCOCC2)cc(Br)c1OCc1ccc(Cl)cc1 do in these assays?
KLF5 inhibitor: -19; IEC-6 cytotox: 53*; Ba/F3 V617F tox: 30*; aSyn UTR inh: -30; APP 5UTR inh: 10; BaF3 parental: 73*; IEC-6 tox confirm: 46*

Results for Cc1ccc(NC(=O)c2ccc(Cl)cc2[N+](=O)[O-])nc1 ?
KLF5 inhibitor: 50; IEC-6 cytotox: 38*; Ba/F3 V617F tox: 74*; aSyn UTR inh: -13; APP 5UTR inh: 24; BaF3 parental: 64*; IEC-6 tox confirm: 49*

Results for O=C(O)c1ccc(N/N=C/c2cn(Cc3ccc(F)cc3)c3ccccc23)cc1 ?
KLF5 inhibitor: -33; IEC-6 cytotox: 9; Ba/F3 V617F tox: -1; aSyn UTR inh: -69; BaF3 parental: -1

How did Cc1nc2ccc(C(=O)N3c4ccccc4CC3C)cc2s1 (centres undefined) do in these assays?
KLF5 inhibitor: -4; IEC-6 cytotox: 25*; Ba/F3 V617F tox: 3; aSyn UTR inh: 42; APP 5UTR inh: 4; BaF3 parental: 12; IEC-6 tox confirm: 34*

How did Cc1ccccc1C1=NC(C(F)(F)F)(C(F)(F)F)c2c(n(C)c(=O)n(C)c2=O)N1 do in these assays?
KLF5 inhibitor: -3; IEC-6 cytotox: 5; Ba/F3 V617F tox: 3; aSyn UTR inh: -3; APP 5UTR inh: -18; BaF3 parental: 6

What do the screens show for `COc1ccc2c(c1)C(=O)C(=O)N2CC1COc2ccccc2O1` (centres undefined)?
KLF5 inhibitor: 12; IEC-6 cytotox: 83*; aSyn UTR inh: -23; IEC-6 tox confirm: 9

Results for COc1ccc(NC(=O)Cn2nc(C(=O)O)c3ccccc3c2=O)cc1Cl ?
KLF5 inhibitor: -6; IEC-6 cytotox: 1; aSyn UTR inh: -25
